Assay results: PubChem BioAssay AID492972 (The Scripps Research Institute Molecular Screening Center, 2010)
In all, about 340,000 compounds went through this assay and about 930 (0.27%) were called active. The full list was thinned out, with actives kept by preference. A number with no mark means an inactive call.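 Rule for the calls: active = inhibition above the screen-wide average of all tested compounds plus 3 SD (cut at about 25% in these data); inactive = the rest.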

target: Platelet-activating factor acetylhydrolase IB subunit alpha1 (Homo sapiens) (UniProt Q15102); assay: inhibition of PAF acetylhydrolase 1B subunit 3 – biochemical, fluorescence polarization, human, primary screen (AID 492972); conditions: recombinant PAFAH1B3, FP-rhodamine probe, at 3.39 µM, active compounds read high;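 note: 0% = enzyme with DMSO only and 100% = wells lacking PAFAH1B3 protein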
Sequence (Q15102 whole entry, looked up): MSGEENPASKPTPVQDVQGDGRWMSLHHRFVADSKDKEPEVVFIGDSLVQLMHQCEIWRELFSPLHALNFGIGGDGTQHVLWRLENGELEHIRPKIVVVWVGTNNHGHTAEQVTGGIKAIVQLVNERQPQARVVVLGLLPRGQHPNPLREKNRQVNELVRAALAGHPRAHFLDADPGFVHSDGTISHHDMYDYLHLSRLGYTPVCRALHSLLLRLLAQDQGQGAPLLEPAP

| Compound | inhibition |
| --- | --- |
| O=C(c1cc2nc(-c3ccccc3)cc(-c3ccccc3)n2n1)N1CCC2(CC1)OCCO2 | 1.81% |
| O=C1NC(=O)N(c2ccc(F)cc2)C(=O)/C1=C/c1ccc2c(c1)CCCN2Cc1ccccc1 | 4.39% |
| CC/C(=N\NC(=O)c1ccccc1O)c1c(O)n(Cc2ccccc2)c(=O)[nH]c1=O | 13.4% |
| COC(=O)N(c1ccc(OC)cc1)P1(=S)OCCC(C)O1 (stereo not given) | -0.56% |
| COC(=O)C(O)(c1ccc(NC(=O)c2ccco2)c(OC)c1)C(F)(F)F (stereo not given) | -1.88% |
| O=C1NC(=O)N(c2ccccc2)C(=O)/C1=C/c1ccc([N+](=O)[O-])s1 | 25.6% (active) |
| COc1ccc(N2C(=O)/C(=C/c3ccco3)C(=O)NC2=S)cc1 | 16.7% |
| COc1cc(Cn2c(N)c(C(=O)NCc3ccco3)c3nc4ccccc4nc32)cc(OC)c1OC | 9.25% |
| CCCCCn1c(=O)c(C(=O)NCc2ccccn2)c(O)c2ccccc21 | 4.97% |
| CCOC(=O)c1c(N)n(Cc2ccccc2)c2nc3ccccc3nc12 | 36.2% (active) |
